A selection: hits, their analogues and other compounds. The true share with any hit is near 17%.
HT1080NT lethal: kills 2HG-producing HT-1080-NT fibrosarcoma cells. AID 686970. Potency, µM (doses to about 46.1 µM), inactives show at the highest dose activity, negative = less viability, actives largely listed as cytotoxic. HT-1080-NT fibrosarcoma viability, CellTiter-Glo ATP luminescence, 48 h. 1.6% of 360,000 active;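 note: NT is the 2HG producing partner of a matched IDH1 knockdown line; 0% = DMSO-treated cells and -100% = media-only wells without cells; nearly all actives have a fitted effect of over 55% in size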
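A 48-hour cytotoxicity screen used HT-1080-NT cells plated 2 hours before compound delivery. ATP-based CellTiter-Glo luminescence measured viability, normalized to DMSO and no-cell controls.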
HepG2 tox: HepG2 cytotoxicity, counter-screen for TGF-b inhibitors; Potency, µM (titrated, usually from 46.1 µM), inactives show at the top dose activity change, negative = cytotoxicity, hits mostly cytotoxic; HepG2 CAGA-GFP viability, ATP luminescence, 18 h; 0.76% of 410,000 active
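HepG2 CAGA-GFP cells (1000/well, DMEM with 1% FBS) received compound, then TGF-beta at 500 pg/mL final, and were incubated 18 hours at 37 degrees C. Viability was read by CellTiter-Glo luminescence. Media-only wells were set as complete cell-killing and DMSO as no toxicity.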
HT1080 IDH1KD tx: kills HT-1080 cells with IDH1 knockdown; Potency, µM (highest dose often 46.1 µM), without a hit: top-dose activity, negative = toxicity, usual class: cytotoxic; 2% of 360,000 active; HT-1080 IDH1 knockdown viability, ATP luminescence, 48 h;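 note: 0% = DMSO wells and -100% = cell-free medium wells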
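Luminescent ATP read-out (CellTiter-Glo, 10 min at room temperature) after 48 h compound exposure at 37 °C gave viability of IDH1-knockdown HT-1080 cells. Activity was normalised to DMSO and cell-free wells, then fitted as concentration-response curves.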
DT40 TDP1 no CPT: qHTS for Inhibitors of human tyrosyl-DNA phosphodiesterase 1 (TDP1): qHTS in cells in absence of CPT. DT40 Tdp1-/- hTDP1 cells, no CPT, ATP luminescence, 48 h. Potency, µM (series often up to 46.2 µM), for inactives: top-dose activity change, negative = growth inhibition, hits mostly inhibitors. 15% of 420,000 active; note: % is set by controls: 0 for no effect and ±100 for the full control effect; nearly all actives have a fitted effect of over 55% in size
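Cells were dispensed at 400 per well, compounds added by pin tool, plates incubated ≥48 hr at 37 °C, then CellTiter-Glo added for 30 min at room temperature before luminescence reading. Line: DT40 Tdp1-/- complemented with hTDP1; camptothecin omitted.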
TGFb inhibitor: TGF-b pathway inhibition; HepG2 CAGA-GFP TGF-b/SMAD3 reporter, GFP fluorescence, 18 h; TGF-beta stimulated, 500 pg/mL final; Potency, µM (top dose mostly 46.1 µM), inactives show top-dose activity, negative = inhibition, usual class: inhibitors; 1.2% of 410,000 active; AID 588855; note: % is set by controls: 0 for no effect and ±100 for the full control effect; nearly all actives have a fitted effect of over 65% in size
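Inhibition of TGF-beta-driven CAGA-GFP reporter expression in HEPG2 cells is measured by cellular GFP fluorescence after 18 h stimulation with 500 pg/mL recombinant TGF-beta in 1% FBS medium at 37 degrees C.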
DT40 TDP1 CPT: DT40-hTDP1 cell growth loss with CPT. chicken DT40 Tdp1-/-;hTDP1 cells + 20 nM CPT, ATP luminescence, 48 h. Potency, µM (doses to about 46.2 µM), for inactives: at the top dose activity change, negative = growth inhibition, actives largely listed as inhibitors. 12% of 420,000 active. AID 686979; note: % is set by controls: 0 for no effect and ±100 for the full control effect; nearly all actives have a fitted effect of over 55% in size
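Chicken DT40 Tdp1-/- cells complemented with human TDP1, 400 cells/well, exposed to compounds plus 20 nM camptothecin for at least 48 h at 37 C; viability read as ATP content by CellTiter-Glo luminescence.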
The depositor's hits bear a star; ? = inconclusive; · = no result shown; ! = not active in a repeat; [ ] = dose if it differs, or a comment. Calls come from the whole dose curve; as a rule, active = well fitted curve in the direction sought with a large enough effect; inconclusive = small, poorly fitted or top-dose-only effect, or another doubt; inactive = no such curve, though single readings can be large; an effect the other way counts as inactive or inconclusive. Potency is the fitted concentration of half-maximal effect.

SMILES	HT1080NT lethal	HepG2 tox	HT1080 IDH1KD tx	DT40 TDP1 no CPT	TGFb inhibitor	DT40 TDP1 CPT
C=C1[C@H](C)CN(S(=O)(=O)C(C)(C)C)[C@H]1CCO	-2%	-27%	3%	1%	23%	-25%
CCc1cc(CNC(=O)C2CCC(=O)N(Cc3ccccc3F)C2)on1 (centres undefined)	9%	8%	7%	6%	8%	-12%
CCCC(C)C(=O)Nc1nc(C)c(-c2csc(Nc3cc(OC)ccc3OC)n2)s1 (centres undefined)	-17%	-5%	-25%	6.5µM*	4%	4.6µM*
CCOC(=O)c1cnc2ccccc2c1Nc1ccc(N2CCOCC2)cc1	·	0%	·	-19%	-2%	?
Cc1ccc(C(=O)N/C(=C\c2ccc([N+](=O)[O-])cc2)C(=O)NCCc2ccccc2)cc1	?	-34%	11µM*	?	-24%	?
Nc1nc2c(ncn2[C@@H]2O[C@H](CNS(=O)(=O)C3CC3)[C@@H](O)[C@H]2O)c(=O)[nH]1	19%	-18%	8%	0%	-6%	4%
Cc1nc(-c2ccc(C)c(S(=O)(=O)N3CCC(C(=O)NCc4ccc(Cl)cc4)CC3)c2)no1	·	-32%	·	?	-23%	?
CCCCOCCCNC(=O)C[C@@H]1C[C@@]2(C(=O)OC)CC(C)(C)CC=C2N(CCc2ccc(OC)c(OC)c2)C1=O	-22%	·	-9%	15µM*	·	?
Cn1c(=O)c(C(=O)COC(=O)c2cc(C3CC3)nc3ccccc23)c(N)n(Cc2ccccc2)c1=O	-10%	-6%	-11%	16µM*	-14%	21µM*
COC(=O)c1ccc2c(=O)n(CCN3CCOCC3)c(SCC(=O)Nc3ccc(C)cc3)nc2c1	-2%	0%	-1%	-16%	5%	-21%
CCCc1ccc(-c2cc(C(=O)NCCc3ccc(S(N)(=O)=O)cc3)c3ccccc3n2)cc1	?	-60%	?	12µM*	?	15µM*
CCC/C(=C1/c2ccccc2C(=O)N1c1ccccc1)c1ccc2[nH]ccc2c1	?	-28%	?	16µM*	11µM*	16µM*
COc1cccc(C(=O)OCCNC(=O)c2cccnc2)c1	3%	17%	-1%	-6%	9%	1%
COc1cc(C(=S)N2CCCC2)ccc1OCc1ccccc1	-1%	-2%	-4%	?	-6%	1%
COc1cc2c(cc1N)-c1ccc(N)cc1C2=O	3%	-2%	-3%	16µM*	-4%	?
CN(c1ccccc1)S(=O)(=O)c1ccc(Cl)c(C(=O)OCC(=O)c2c(N)n(C)c(=O)n(C)c2=O)c1	-16%	-15%	-13%	?	?	23µM*
COc1cccc(CN2CCC2(C)C(=O)Nc2ccc3c(c2)OCO3)c1F (centres undefined)	-9%	-3%	?	?	-2%	23µM*
COc1ccc(-c2cc(C)no2)cc1S(=O)(=O)Nc1cccc(C)c1	-18%	1%	?	-26%	4%	-9%
Cc1ccc2cccc(NS(=O)(=O)c3ccccc3)c2n1	?	-5%	?	21µM*	?	?
CC1CCC(C(C)C)C(OC(=O)Cn2c(-c3ccc(F)cc3)[n+](C)c3ccccc32)C1 (centres undefined)	18µM*	-51%	10µM*	2.3µM*	8.9µM*	2.3µM*
COc1cc(CNc2ccc(N3CCCC3)cc2)ccc1OCc1ccccc1	?	-11%	-24%	2.1µM*	-3%	1.6µM*
Cn1c(-c2c(N)n(CCc3ccccc3)c3nc4ccccc4nc23)nc2ccccc21	-1%[9.24 µM]	-40%	?	21µM*	-3%	26µM*
O=C(Nc1ccc(OC(F)(F)F)cc1)C1CCCN(S(=O)(=O)c2cccnc2)C1 (centres undefined)	-21%	-14%	?	13µM*	1%	18µM*
COc1ccc(-c2nnc(SCc3nc4ccccc4s3)n2C(C)C)cc1	-18%	-16%	-18%	21µM*	-11%	?
CCN(CC)c1ccc(/C=N/O)cc1	12%	-93%	-1%	-28%	-11%	-8%
SMILES	HT1080NT lethal	HepG2 tox	HT1080 IDH1KD tx	DT40 TDP1 no CPT	TGFb inhibitor	DT40 TDP1 CPT
c1ccc2c(c1)nc(CN1CCOCC1)n1c3ccccc3nc21	-19%	6%	-4%	16µM*	-1%	13µM*
O=C(Nc1ccccc1-c1nc2ccccc2[nH]1)c1ccc(N2C(=O)CCC2=O)cc1	2%	-32%	-1%	9.2µM*	156%	?
COC(=O)[C@@]1(Cc2ccc(F)cc2)[C@H]2c3cc(C(=O)N4CCCC4)n(CCc4ccc(OC)c(Br)c4)c3C[C@H]2CN1C(=O)c1ccccc1	9%	·	1%	18µM*	·	?
COc1ccc(-c2ccc3[nH]c4c(c3c2)CCN2C[C@@H]([C@H](C)OC(=O)Nc3cc(Cl)cc(Cl)c3)[C@@H](N(C)C(=O)Nc3cc(Cl)cc(Cl)c3)C[C@@H]42)cc1	-19%	-5%	-4%	?	9%	?
CCOc1ccccc1NC(=O)Nc1cccc(C(C)=O)c1	-4%	-31%	-1%	-30%	-7%	29µM*
Cc1ccc(CNS(=O)(=O)c2ccc(Br)s2)cc1	3%	-30%	6%	-2%	?	-17%
CCN(c1ccccc1)S(=O)(=O)c1cccc(C(=O)OCC(=O)c2c(N)n(C)c(=O)n(C)c2=O)c1	-6%	-10%	0%	18µM*	?	?
CCNc1nc(NCC)nc(SCCOC(=O)Nc2ccc(Cl)cc2Cl)n1	5%	9%	1%	?	0%	?
CC(C)CC(=O)N1CC=CC[C@@H](c2ccc(Cl)cc2)N(Cc2ccc(Cl)cc2)C(=O)[C@@H]1Cc1ccccc1	-13%	-38%	-20%	13µM*	?	15µM*
CN1CCN(/N=C/c2ccc(N(c3ccccc3)c3ccccc3)cc2)CC1	-13%	4%	-5%	?	2µM*	?
COc1cc(OC)cc(C(=O)Nc2ccc3oc(-c4ccc(Cl)cc4)nc3c2)c1	·	-2%	·	?	14%	?
C=CCN1C(=O)/C(=C2/Sc3ccc(OC)cc3N2C)SC1=Nc1cccc(O)c1	-13%	-22%	-3%	?	1%	-30%
CN(NS(=O)(=O)c1ccc(Cl)cc1)c1ncc(C(F)(F)F)cc1Cl	-1%	-22%	-2%	?	-16%	?
Cc1ccc(OCC(=O)NNC(=S)NC(=O)C(C)(C)C)c(Br)c1	?	-23%	?	18µM*	?	?
CCOc1ccc(S(=O)(=O)NCc2ccc3c(c2)CCN3C(=O)c2ccc(C)cc2)cc1	·	-27%	·	9.2µM*	?	13µM*

Source: PubChem BioAssay
